# Measured values published in PubChem BioAssay (EPA / NIEHS).
# Records with an inconclusive call do not appear. Activity calls are given as the source filed them. The calls were made as follows, unless noted: active = hit-call score of the fitted dose curve at least 0.9, where 1 is the maximum; inconclusive = response in the unintended direction; inactive = score below 0.9.
# Target: Cellular tumor antigen p53 (Homo sapiens) (UniProt P04637)
# Assay: TOX21_p53_BLA_p4_ratio: Tox21 HCT-116 p53 Agonism Beta-lactamase Assay, Ratio, Phase 4 (AID 2283601)
# How it was run: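 HCT-116 p53 beta-lactamase reporter cells (4000/well) preincubated 5 h, then compound (217-fold dilution of DMSO stock) for 16 h at 37C. CCF4-AM substrate added 2 h at room temperature; 460/530 nm emission ratio fitted upward versus DMSO.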
# Cellular tumor antigen p53 (Homo sapiens), sequence (P04637 whole entry, looked up): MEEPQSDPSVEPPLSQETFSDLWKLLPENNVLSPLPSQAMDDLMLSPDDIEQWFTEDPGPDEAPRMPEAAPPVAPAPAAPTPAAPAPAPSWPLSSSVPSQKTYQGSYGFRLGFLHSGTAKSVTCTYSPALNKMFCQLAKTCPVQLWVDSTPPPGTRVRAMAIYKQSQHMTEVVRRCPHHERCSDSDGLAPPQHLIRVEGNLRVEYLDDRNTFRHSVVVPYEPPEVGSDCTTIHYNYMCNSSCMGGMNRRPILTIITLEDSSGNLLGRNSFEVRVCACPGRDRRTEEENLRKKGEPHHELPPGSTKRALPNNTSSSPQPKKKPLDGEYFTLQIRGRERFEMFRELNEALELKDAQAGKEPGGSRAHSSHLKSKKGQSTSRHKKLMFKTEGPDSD
SMILES,outcome,AC50
C=CC[C@]1(O)CC[C@H]2[C@@H]3CCC4=CC(=O)CCC4=C3C=C[C@@]21C,inactive,
O=c1c2ccccc2[se]n1-c1ccccc1,inactive,
COc1cccc2c1cc([N+](=O)[O-])c1c(C(=O)O)cc3c(c12)OCO3,,3.74 µM (active)
CCN(CC)CCO[C@H]1CC[C@@]2(C)C(=CC[C@@H]3[C@@H]2CC[C@]2(C)C(=O)CC[C@@H]32)C1,inactive,
Nc1ccccc1C(=O)OCC=Cc1ccccc1,inactive,
O=c1oc2ccccc2c(O)c1Cc1c(O)c2ccccc2oc1=O,,3.95 µM (active)
Oc1cc(Cl)cc(Cl)c1,inactive,
CC(C)CON=O,inactive,
N=C(N)[Se],inactive,
c1ccc2c(c1)cc1ccc3cccc4ccc2c1c34,,2.39 µM (active)
O=C(O)/C=C\C(=O)O,inactive,
Cc1cc(C(C)(C)c2cc(C)c(O)c(C)c2)cc(C)c1O,,74.3 µM (active)

# Target: THRB (gene 7068) (UniProt P10828)
# Assay: TOX21_TRB_COA_Antagonist_Followup_ratio: Tox21 Thyroid Hormone Receptor beta Antagonism through Coactivator Recruitment Follow-Up Assay, Ratio (AID 2283967)
# How it was run: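 GST-TRb LBD 5.0 nM + 0.10% BSA, compound added; fluorescein-SRC-2 peptide 200 nM, Tb-anti-GST Ab 2 nM. TR-FRET, ex 340 / em 520:495 ratio. Norm: DMSO 0%, T3 100%.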
# THRB (gene 7068), sequence (P10828 whole entry, looked up): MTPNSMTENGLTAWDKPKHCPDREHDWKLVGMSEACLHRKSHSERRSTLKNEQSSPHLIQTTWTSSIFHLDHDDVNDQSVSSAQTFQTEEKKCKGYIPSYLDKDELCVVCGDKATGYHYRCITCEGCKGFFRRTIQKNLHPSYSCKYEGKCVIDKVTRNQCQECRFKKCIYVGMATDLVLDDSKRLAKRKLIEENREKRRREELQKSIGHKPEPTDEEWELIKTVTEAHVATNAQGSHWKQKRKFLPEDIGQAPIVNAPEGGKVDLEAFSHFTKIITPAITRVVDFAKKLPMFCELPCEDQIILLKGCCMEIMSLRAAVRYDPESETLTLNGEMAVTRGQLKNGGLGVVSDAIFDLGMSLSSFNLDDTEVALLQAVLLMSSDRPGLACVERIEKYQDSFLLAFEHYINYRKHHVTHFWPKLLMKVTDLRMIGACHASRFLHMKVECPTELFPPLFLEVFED
row,SMILES,outcome
1,C=CC[C@]1(O)CC[C@H]2[C@@H]3CCC4=CC(=O)CCC4=C3C=C[C@@]21C,inactive
2,CCN(CC)CCO[C@H]1CC[C@@]2(C)C(=CC[C@@H]3[C@@H]2CC[C@]2(C)C(=O)CC[C@@H]32)C1,inactive
3,O=c1oc2ccccc2c(O)c1Cc1c(O)c2ccccc2oc1=O,inactive

# Target: Retinoic acid receptor RXR-alpha (Homo sapiens) (UniProt P19793)
# Assay: TOX21_TR_RXR_BLA_Antagonist_Followup_ratio: Tox21 Thyroid Hormone Receptor beta Retinoid X Receptor alpha (RXRa) Antagonism Beta-lactamase (BLA) Follow-Up Assay, Ratio (AID 2283972)
# How it was run: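 RXRa-UAS-bla HEK293T cells, 2,500/well in phenol red-free DMEM with 2% charcoal-stripped FBS, 5 h attachment, then compounds (11 concentrations, triplicate) for 16 h at 37C; FRET-B/GCCF4-AM substrate 2 h RT; 460:530 nm ratio, loss of signal vs DMSO.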
# Retinoic acid receptor RXR-alpha (Homo sapiens), sequence (P19793 whole entry, looked up): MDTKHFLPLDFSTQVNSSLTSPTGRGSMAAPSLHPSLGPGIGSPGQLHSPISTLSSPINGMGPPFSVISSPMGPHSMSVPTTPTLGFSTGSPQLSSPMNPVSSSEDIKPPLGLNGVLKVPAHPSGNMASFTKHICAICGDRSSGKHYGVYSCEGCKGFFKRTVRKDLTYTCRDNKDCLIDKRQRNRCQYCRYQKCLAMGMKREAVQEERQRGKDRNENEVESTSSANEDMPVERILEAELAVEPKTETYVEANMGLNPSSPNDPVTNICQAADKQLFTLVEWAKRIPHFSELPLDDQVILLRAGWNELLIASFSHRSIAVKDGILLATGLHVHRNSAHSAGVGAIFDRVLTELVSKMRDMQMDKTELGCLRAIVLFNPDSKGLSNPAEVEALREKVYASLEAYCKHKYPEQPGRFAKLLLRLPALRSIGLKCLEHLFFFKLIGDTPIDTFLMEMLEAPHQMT
row,SMILES,outcome
1,C=CC[C@]1(O)CC[C@H]2[C@@H]3CCC4=CC(=O)CCC4=C3C=C[C@@]21C,inactive
2,CCN(CC)CCO[C@H]1CC[C@@]2(C)C(=CC[C@@H]3[C@@H]2CC[C@]2(C)C(=O)CC[C@@H]32)C1,inactive
3,O=c1oc2ccccc2c(O)c1Cc1c(O)c2ccccc2oc1=O,inactive

# System: not listed separately
# Assay: TOX21_TR_RXR_BLA_Antagonist_Followup_viability: Viability Assessment in the Tox21 Thyroid Hormone Receptor beta Retinoid X Receptor alpha (RXRa) Antagonism Beta-lactamase (BLA) Follow-Up Assay (AID 2283979)
# How it was run: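 RXRa-bla HEK293T cells (2,500/well, phenol red-free DMEM, 2% charcoal-stripped FBS) were attached 5 h, then exposed to compounds at 11 concentrations in triplicate for 16 h at 37C. Viability measured by CellTiter-Glo ATP luminescence, bidirectional fitting versus DMSO.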
row,SMILES,outcome
1,C=CC[C@]1(O)CC[C@H]2[C@@H]3CCC4=CC(=O)CCC4=C3C=C[C@@]21C,inactive
2,CCN(CC)CCO[C@H]1CC[C@@]2(C)C(=CC[C@@H]3[C@@H]2CC[C@]2(C)C(=O)CC[C@@H]32)C1,inactive
3,O=c1oc2ccccc2c(O)c1Cc1c(O)c2ccccc2oc1=O,inactive

# System: not listed separately
# Assay: CCTE_Harrill_HTTr_Viability_MCF7: CCTE's 6-hour Cell Viability Assessment for the High-Throughput Transcriptomics (HTTr) Platform, in MCF-7 cells cultured in DMEM + 10% fetal bovine serum, Harrill Lab (AID 2284010; active = hit-call score of the fitted dose curve at least 0.9, where 1 is the maximum; inactive = score below 0.9)
# How it was run: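 Propidium iodide exclusion, imaged by high-content analysis, gauged viability after a six-hour exposure across eight concentrations. Cells were MCF-7 grown in DMEM with 10% fetal bovine serum; fits run in both directions against DMSO.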
row,SMILES,outcome
1,CCCCCCCCCCCCN=C(N)N,inactive
2,CCCC(C)(COC(N)=O)COC(=O)NC(C)C (stereo not drawn),inactive
3,CNC(=O)ON=C(CSC)C(C)(C)C,inactive

# System: not listed separately
# Assay: CCTE_Harrill_HTTr_Apoptosis_MCF7: CCTE's 6-hour Apoptosis Assessment for the High-Throughput Transcriptomics (HTTr) Platform, in MCF-7 cells cultured in DMEM + 10% fetal bovine serum, Harrill Lab (AID 2284011; active = hit-call score of the fitted dose curve at least 0.9, where 1 is the maximum; inactive = score below 0.9)
# How it was run: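 MCF-7 cells in DMEM + 10% FBS exposed 6 h to chemicals over an eight-point dilution series. Caspase-3/7 activation imaged by high-content CellEvent Green staining; fitted bidirectionally versus DMSO.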
row,SMILES,outcome
1,CCCCCCCCCCCCN=C(N)N,inactive
2,CCCC(C)(COC(N)=O)COC(=O)NC(C)C (stereo not drawn),inactive
3,COc1cccc2c1cc([N+](=O)[O-])c1c(C(=O)O)cc3c(c12)OCO3,inactive
4,CNC(=O)ON=C(CSC)C(C)(C)C,inactive
